# COUP-TFII inh – NR2F2 (human) inhibition, primary screen | 370,000 tested, 0.7% active | AID 686940 | inhibition, % at 8.6 µM | HEK293T NGFI-A luciferase reporter, luminescence | P24468;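 active means inhibition above a per-plate cutoff, mean inhibition of test wells between control levels plus 3 SD, cut at about 38% in these data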;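 further: cells cotransfected with COUP-TFII expression vector driving the NGFI-A reporter; 0% = median of COUP-TF2 test wells and 100% = reporter-only cells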
# H9c2 protect – myocardial damage modulation in H9c2 cells; H9c2 cardiomyocytes, H2O2 injury protection, ATPLite, 2 h; protection from H2O2 cell death, % at 20 µM; 360,000 tested, 0.63% active;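 active means compounds giving at least 50% protection of heart cells from peroxide-induced death in the single-dose screen, raw or plate-pattern-corrected value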;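 further: 0% = DMSO wells with peroxide and 100% = DMSO wells without peroxide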
# GalR3 antagonist – blocks the human galanin receptor 3; HEK293 GalR3-CNG cAMP membrane potential fluorescence; galR3 body fused to GalR1 C-terminus; inhibition, % at 3 µM; 360,000 tested, 0.44% active; AID 651719;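 active means inhibition above the screen-wide average plus 3 SD, cut at about 13% in these data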;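 further: forskolin and galanin both at EC90 stimulate the cells; cAMP rise reported by CNG channel membrane potential dye signal; 0% = forskolin plus galanin with DMSO and 100% = forskolin alone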
# Target sequence (O60755 1-299 limits assumed): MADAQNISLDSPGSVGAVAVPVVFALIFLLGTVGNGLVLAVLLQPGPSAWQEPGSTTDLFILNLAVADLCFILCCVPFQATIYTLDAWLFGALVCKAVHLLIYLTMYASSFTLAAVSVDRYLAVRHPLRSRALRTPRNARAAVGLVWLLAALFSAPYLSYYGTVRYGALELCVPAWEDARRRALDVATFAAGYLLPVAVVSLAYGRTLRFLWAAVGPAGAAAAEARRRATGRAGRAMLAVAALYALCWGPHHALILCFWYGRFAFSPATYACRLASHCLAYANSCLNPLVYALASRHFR
# Gli-Sufu block – blocks Gli-Sufu signaling in a luciferase reporter; inhibition, % at 5 µM; Sufu-KO-LIGHT fibroblasts, Gli luciferase reporter luminescence; 340,000 tested, 0.74% active; AID 588413;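 active means inhibition above about 55%, limit read from the data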;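 further: 0% = DMSO-treated cells and 100% = wells with medium but no cells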
# GAA850 FXN act – activators of GAA850 frataxin (FXN) promoter | HEK293 lucGAA850 FXN promoter luciferase reporter, 24 h; percent of 10 µM SAHA response | activation, % at 6 µM | 360,000 tested, 0.56% active;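 active means activation above the average of all compounds screened plus 3 SD, cutoff fixed separately per campaign, cut at about 7.5% in these data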;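 further: 0% = DMSO wells and 100% = 10 µM SAHA wells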
# SMARCA2 activ – increases SMARCA2 function in MMTV reporter cells | 370,000 tested, 1% active | MG213 cells, MMTV-luciferase reporter, dexamethasone, overnight | activation, % at 9.1 µM | AID 652017; in the data active means activation above about 7.8%;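 further: 0% = vehicle wells and 100% = reference activator wells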
# Numbers without * were called inactive; . = no result shown. In the library only some 3.4% were active in any assay of this set; here they are far more common.
SMILES,COUP-TFII inh,H9c2 protect,GalR3 antagonist,Gli-Sufu block,GAA850 FXN act,SMARCA2 activ
Cc1ccc(N(NC(=O)C(O)(c2ccccc2)c2ccccc2)C(=O)CCl)cc1,2,0,-4,3,-5,-9
Nc1c(Cl)ncnc1N/N=C/c1ccc2ccccc2n1,-36,4,-6,66*,-15,-5
COc1ccc2cc3cc(C(=O)Nc4ccc5c(c4)OCCO5)oc3nc2c1,-8,-2,0,3,-1,-6
O=C(CSc1ccc2nnc(-c3ccc(F)cc3)n2n1)N1CCCc2ccccc21,10,80*,-1,14,0,-2
O=C(Oc1ccc(N(Cc2cccs2)C2=NS(=O)(=O)c3ccccc32)cc1)c1ccccc1Cl,-1,75*,-1,5,0,-3
COc1ccc(N=Cc2sc(O)c3ccccc23)cc1,-33,51*,-4,-142,5,6
CC(C=CC(O)=C1C(=O)CNC1=O)=C[C@@H](C)C1OC2(C)OC(C(=O)C3O[C@@]32C)C1C (stereo partly drawn),15,.,-6,.,.,1
CCOc1ccc(-n2c(C)c(C(C)=O)c3cc(OC(C)=O)ccc32)cc1,4,50*,-3,-7,-5,-1
Cc1ccccc1S(=O)(=O)Cc1ccc(C(=O)NCc2ccco2)o1,-16,7,-8,16,1,0
O=C(C[C@H]1C/C=C\CC[C@H](Cc2ccc(F)cc2)C(=O)O[C@@H](c2ccccc2)CNC1=O)N[C@H](CO)Cc1ccccc1,16,51*,-3,8,0,0
CCC1CN(C(=O)NCc2ccccc2)c2ccccc2O1 (stereo not drawn),16,2,-10,-9,2,0
Cc1cc(C)c(OCC(=O)Nc2nc(-c3ccccn3)cs2)c(C)c1,14,63*,-10,-3,-3,0
Cc1cc(C)n(CC(=O)NNC(=O)COc2ccc(Cl)cc2Cl)n1,-4,5,-7,3,0,3
O=C(NC1CCCCN(Cc2ccc(Cl)cc2)C1=O)c1cccc([N+](=O)[O-])c1 (stereo not drawn),-5,.,.,.,.,-4
O=C(Oc1ccc(Cl)c2cccnc12)c1cccc([N+](=O)[O-])c1,1,64*,-4,-6,0,0
COc1cc(-c2cc(NC(C)=O)c3ncc(-c4cc(OC)c(OC)c(OC)c4)n3c2)cc(OC)c1OC,-76,66*,5,.,-2,-5
CN(CC(=O)Nc1ccccc1C(=O)NC1CC1)Cc1ccc(Cl)cc1,-10,-1,-4,5,3,7.9*
COc1ccc(N(CC(=O)NCC2CCCO2)C(=O)CCC(=O)Nc2cc(C)on2)cc1OC (stereo not drawn),14,-2,-5,-14,-1,-3
COc1ccc2[nH]c(=O)c(CN(Cc3cccs3)S(=O)(=O)c3c(C)ccc4nsnc34)cc2c1,0,69*,-1,6,-5,-1
Cc1cc(-n2c(C)cc(C(=O)COc3ccc4ccc(=O)oc4c3)c2C)no1,2,70*,-1,-8,0,-2
COC(=O)[C@]12C[C@H](CC(=O)N3CCN(C(=O)c4ccco4)CC3)C(=O)N(CCc3ccc(OC)c(OC)c3)C1=C[C@H](C(C)C)O[C@@H]2C1CC1,5,.,.,.,.,2
CC12CCC3C(CCC4CC(O)CCC43C)C1CC(O)C2 (stereo not drawn),4,50*,-6,11,1,-5
O=c1[nH]c2cc3c(cc2cc1CN(Cc1nnnn1CC1CCCO1)C1CCCCC1)OCO3 (stereo not drawn),-23,57*,9,-4,1,0
CCOc1cc(/C=C/c2nc3ccccc3c(=O)[nH]2)ccc1O,-24,57*,-9,-38,4,3
Cc1cccc(OCCCC(=O)NNC(=O)c2ccccn2)c1,2,50*,-7,-7,0,-1
SMILES,COUP-TFII inh,H9c2 protect,GalR3 antagonist,Gli-Sufu block,GAA850 FXN act,SMARCA2 activ
CC(C)(O)C(=O)NN(Cc1ccccc1)c1ccccc1,13,7,-6,4,1,-1
CC(C)CCN1C(=O)COc2ccccc2C1c1nnnn1-c1ccc2c(c1)OCCO2 (stereo not drawn),8,.,.,.,.,0
CN(C)c1ccc(C=Cc2nccc3ccccc23)cc1,3,-17,-2,.,.,-2
COc1ccc(/C=N/NC(=O)c2sccc2OCc2ccc(F)cc2)cc1OC,-4,53*,-4,-6,0,0
COc1ccc2nc3c(cc2c1)c(NC(=O)C1CCCO1)nn3CC(C)C (stereo not drawn),-12,98*,1,-20,0,0
CCCCCCCCCn1c2c(c(=N)c3c1CCC3)CCC2,.,-20,.,94*,-12,.
Cc1cc(C)n2nc(C(=O)N/N=C/c3c4ccccc4cc4ccccc34)nc2n1,1,64*,-4,-5,1,-2
CCCCCNC(=O)C(c1ccc(C(F)(F)F)cc1)n1c(=O)c(-c2ccco2)nc2ccccc21 (stereo not drawn),4,.,-6,.,.,0
CCOC(=O)Cc1csc(NC(=O)NC2(C(F)(F)F)Oc3cc(Cl)c(Cl)cc3O2)n1,-4,57*,2,19,7,0
CC(C)(C)S(=O)(=O)N1C[C@H]2CC/C=C\C/C(c3ccccc3)=C\2[C@@H]1CCO,-14,-2,-8,-5,-6,-1
CCOC(=O)C1=C(C)NC2=C(C(=O)c3ccccc32)C1c1ccc([N+](=O)[O-])o1 (stereo not drawn),-20,61*,-1,11,0,-1
Cn1ncc2c(N3CCC(Cc4ccccc4)CC3)ncnc21,14,-18,-5,17,3,-2
COc1cc(Cl)c(CNC[C@H]2O[C@@H](n3cnc4c(=O)[nH]c(N)nc43)[C@H](O)[C@@H]2O)c(Cl)c1O,14,-4,-7,.,.,-2
CCCCOCCCNC(=O)C[C@H]1C(=O)N(Cc2ccc(OC)cc2)C2=CCCCC[C@@]21C(=O)OC,-7,.,.,.,.,-2
N#Cc1c(N)[nH]c(=S)c(C#N)c1-c1ccccc1,2,12,51*,1,3,-2
COc1cccc(CNC(=O)CCS(=O)(=O)c2cc3c(cc2C)NC(=O)CO3)c1,-5,-1,.,-15,-4,-4
Cc1ccc(/C=N/NC(=O)C2CC(=O)N(c3ccccc3)C2)s1 (stereo not drawn),23,4,-9,-7,0,-1
O=C(N/N=C/c1cccc([N+](=O)[O-])c1O)C(O)(c1ccccc1)c1ccccc1,1,63*,-10,-8,2,-1
O=[N+]([O-])c1ccc(Nc2nc(N/N=C/c3cccc(F)c3)nc(N3CCCC3)n2)cc1,-3,84*,1,7,-1,-1
O=C(Nc1cccc(-c2cnc3ccccc3n2)c1)c1cccc(NC(=O)c2ccco2)c1,-44,61*,-4,-21,-3,8
O=C(N/N=C/c1ccccn1)c1cc(-c2ccc(Cl)cc2)nc2ccccc12,-8,46,-3,89*,-2,5
O=C(N/N=C/c1cc(Cl)cc(Cl)c1O)c1ccncc1,-18,50*,10,8,-4,-5
CN(CC(=O)Nc1ccccc1Cl)CC(=O)Nc1cccc2ccccc12,10,2,-7,7,-1,-2
COc1ccc(C[N+]2=C(N)NC3=C(C)Cn4c(=O)n(-c5ccccc5)c(=O)n4C3C2)c(OC)c1 (stereo not drawn),-1,.,.,.,.,-2

# Source: PubChem
